# An excerpt weighted towards active compounds, which were near 4.6% of everything screened.
# D1 agonist: Allosteric Agonists of the Human D1 Dopamine Receptor: qHTS; D(1A) dopamine receptor (Homo sapiens), P21728; HEK293 T-REx D1 cells, calcium flux, agonist mode; activation, % at 2 µM; 360,000 compounds, 1% hits; also: 0% is about no effect
#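 Inducible HEK293 T-REx D1 cells, force-coupled to calcium signalling, were plated at 4000 cells/well with tetracycline and held overnight at 30 C. After no-wash calcium dye loading, compound-evoked calcium rise over 180 s flagged agonists.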
# D1 PAM: Potentiators of Human D1 Dopamine Receptor: qHTS; D(1A) dopamine receptor (Homo sapiens), P21728; AID 504651, 2011; potentiation, % at 10 µM; 360,000 compounds, 0.036% hits; HEK293 TREx D1 cells, calcium flux, dopamine EC20 potentiation; in the data active = potentiation above about 30%; also: 0% is about no effect
# TRHR PAM: qHTS for Small Molecule Agonists and Allosteric Enhancers of Human TRH Receptor: Primary Screen for Enhancers. Thyrotropin-releasing hormone receptor (Homo sapiens), P34981. TRHR cells, fluo-8 calcium fluorescence, EC20 TRH enhancement. enhancement, % at 2 µM. 360,000 compounds, 0.66% hits. AID 493056, 2011; in the data active = enhancement above about 30%; also: 0% is about no effect
# Target sequence (P34981 whole entry, looked up): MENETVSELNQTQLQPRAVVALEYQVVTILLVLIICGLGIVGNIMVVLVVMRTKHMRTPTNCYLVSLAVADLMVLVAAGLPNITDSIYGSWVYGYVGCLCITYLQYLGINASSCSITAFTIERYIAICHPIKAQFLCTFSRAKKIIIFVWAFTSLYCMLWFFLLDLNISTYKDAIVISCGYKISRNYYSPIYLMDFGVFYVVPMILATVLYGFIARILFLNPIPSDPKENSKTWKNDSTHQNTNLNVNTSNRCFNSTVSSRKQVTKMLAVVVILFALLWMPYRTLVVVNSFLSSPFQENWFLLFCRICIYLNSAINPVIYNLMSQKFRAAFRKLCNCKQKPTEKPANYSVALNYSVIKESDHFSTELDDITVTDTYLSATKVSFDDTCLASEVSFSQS
#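 Enhancer read-out: after compound pinning and an initial kinetic agonist-mode read, an EC20 of TRH (10 nM final) was injected and fluo-8 calcium signal (Ex 480/Em 530) followed at 1 s/cycle for 100 cycles in TRHR-expressing cells.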
# D1 antagonist: Antagonist of Human D 1 Dopamine Receptor: qHTS; D(1A) dopamine receptor (Homo sapiens), P21728; HEK293 TREx D1 cells, calcium flux, dopamine EC80; hits give low values; activity change, negative = inhibition, % at 10 µM; 360,000 compounds, 3.2% hits; AID 504652, 2011; in the data active = activity change below about -30%; also: % is scaled to controls: 0 for no effect and ±100 for the full control effect
#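 HEK293 T-REx cells expressing inducible, force-coupled D1 receptor; no-wash Ca dye, 30–90 min RT. Cmpd → 180 s read at 1 Hz → EC80 DA → 180 s read.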
# TRHR ag: qHTS for Small Molecule Agonists and Allosteric Enhancers of Human TRH Receptor: Primary Screen for Agonists | Thyrotropin-releasing hormone receptor (Homo sapiens), P34981 | TRHR cells, calcium flux fluo-8, FDSS agonist mode | activation, % at 2 µM | 360,000 compounds, 0.18% hits | AID 493084, 2011; also: 0% is about no effect
#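 Agonist-mode FDSS calcium read (Ex 480/Em 530, 1 s cycles) in 1536-well TRHR cells with fluo-8 dye, after 10-cycle baseline and 23 nL compound addition; TRH at EC20 (10 nM final) added afterwards for the enhancer phase.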
# * hit, by the source's call; . = not tested or not shown. Rule as the data show it, unless noted: active = activation above about 30%; inactive = the rest.
SMILES,D1 agonist,D1 PAM,TRHR PAM,D1 antagonist,TRHR ag
COc1ccc(CCNC(=O)Nc2cccc([N+](=O)[O-])c2)cc1,15,-6,-4,-34*,-1
COc1ccc(-c2cc3ccc(O)c(CN4CCCC4)c3oc2=O)cc1OC,4,2,1,-5,2
COc1cc(NC(=O)c2cc3c(=O)n(Cc4ccco4)ccc3nc2C)cc(OC)c1OC,0,-4,-3,-26,0
C[N+](C)(C)CC/C=C1/c2ccccc2CSc2ccccc21,1,-6,6,-8,-1
Cc1ccc(C(=O)CSc2nc(-c3ccccc3)ccc2C#N)cc1,36*,-2,-3,-11,11
CC(=O)Nc1c(C)nn(-c2ccccc2)c1N1CCC(C(=O)NCc2ccc(Cl)cc2)CC1,1,2,-4,4,0
N#Cc1c2ccc(O)cc2n2ccccc12,58*,-5,-14,-3,25
c1ccc(CN2C3=NCCCN3c3ccccc32)cc1,0,-2,6,-1,0
Cc1nn(Cc2ccccc2Cl)c(C)c1NC(=O)/C=C/c1cnn(C)c1,2,-3,7,-8,0
COCCNCCOc1ccccc1-c1ccccc1,17,-7,10,-31*,0
CN1CCN(C(=O)C2=C[C@@H](C3CC3)C[C@@H](OCc3ccc(CO)cc3)O2)CC1,-4,3,31*,12,0
CC1CCCCC1NC(=O)C1CCCN(S(=O)(=O)c2ccc(-n3cnnn3)cc2)C1 (stereo not given),1,-8,-3,6,-1
Cc1ccc(NC(=O)c2nc(S(C)(=O)=O)ncc2N(Cc2ccccc2)Cc2ccco2)c(C)c1,-2,-1,-5,10,2
CCOc1ccc(OCCCCn2cnc3ccccc3c2=O)cc1,1,1,-6,-42*,1
COc1cc(CN2CCN(C(=O)c3ccc(-c4ccccc4)cc3)CC2)cc(OC)c1OC,0,-4,33*,13,0
O=C(NNC(=S)NC(=O)c1ccccc1)c1cccc([N+](=O)[O-])c1,15,0,5,-6,0
COc1ccccc1C(=O)NC(CCSC)C(=O)OC(C)C(N)=O (stereo not given),0,-1,36*,8,-1
Cn1c(=O)n(-c2ccc(F)c(Cl)c2)c(=O)c2sc3ccccc3c21,8,-2,-2,3,0
C[C@@H](NC(=O)c1[nH]cnc1C(=O)Nc1ccccc1)c1ccccc1,-2,2,36*,.,1
O=C(c1ccc([N+](=O)[O-])o1)N1CCN(c2nc3c(Cl)cccc3s2)CC1,3,-9,-8,-34*,0
CN1CCN(C(=O)c2cc(COc3ccccc3)on2)[C@@H](c2ccccc2)C1,6,-2,3,3,1
CC1=NN(Cc2ccccc2)C(=O)C1,-1,-13,3,-36*,-1
CCOc1ccc(NC(=O)CN(C)C(=O)c2ccccc2Cc2ccccc2)cc1OCC,6,.,9,-45*,0
O=C(CCCn1c(=O)c2cccn2c2ccccc21)Nc1cccc(Cl)c1,0,0,1,-32*,-1
CCN1C(=O)/C(=C\N2CCCc3ccccc32)SC1=S,2,-7,2,-17,-1
SMILES,D1 agonist,D1 PAM,TRHR PAM,D1 antagonist,TRHR ag
COc1ccccc1/C=C/C(=O)c1ccccc1,1,-6,-4,3,-1
N#C/C(=C(/O)c1ccc2c(c1)OCO2)c1nc2cc(C(F)(F)F)ccc2s1,15,-3,-6,-41*,-1
Cc1csc2c(N3CCN(S(=O)(=O)c4ccc(Cl)cc4)CC3)ncnc12,4,-3,2,-35*,0
CN(C)CCNC(=O)COc1ccc(C23CC4CC(CC(C4)C2)C3)cc1,33*,-3,2,7,1
COc1ccc(CNC(=O)C/C(C)=N/NC(=O)c2cnccn2)cc1,35*,9,0,8,3
S=C(Nc1ccccc1)Nc1ccc(Cl)cc1Cl,3,9,4,-10,0
Cc1ccc(NC(=O)c2c(C)nc3sc(C(=O)NC4CCCC4)c(N)c3c2-c2ccco2)c(C)c1,1,-2,1,15,-1
COc1ccc(S(=O)(=O)Nc2ccc(NC(C)=O)cc2)cc1,2,-1,5,-15,0
Cc1ccc(OCCn2cnc3c2c(=O)n(C)c(=O)n3C)cc1,6,-6,3,-32*,0
CC(C)OC(=O)NCCOC(=O)Nc1ccc(Cl)c(Cl)c1,9,-3,-14,-40*,3
CCCCCCc1cc2cc(-c3nnc(-c4ccc(C)cc4)o3)c(=O)oc2cc1O,221*,4,1,23,-1
CCOC(=O)/C(C#N)=C\c1cc(C)n(-c2ccccc2)c1C,3,0,5,-27,-1
COc1ccc(-c2nc(SCC(=O)Nc3ccc4c(c3)OCCO4)c(-c3ccc(F)cc3)[nH]2)cc1OC,2,-5,1,-14,-1
Cc1ccc(OCc2cc(C(=O)N(C)CC3CCOCC3)no2)cc1C,56*,-8,2,2,0
S=C(NCc1cccnc1)Nc1ccc(Cl)c(Cl)c1,28,-4,-14,-46*,3
CCOc1ccc(N(CC)C(=O)c2cc3c(s2)-c2ccc(Cl)cc2SC3)cc1,3,-3,3,3,-2
CCOc1cc2[nH]c(=O)n(CCCCC(=O)N3CCN(c4ccccc4)CC3)c(=O)c2cc1OCC,0,-3,-10,-20,0
CCOC(=O)N1CCN(C(=O)CSc2nc(=O)n3ccc(C)cc3n2)CC1,3,3,3,-7,1
CC(C)C[C@H]1CN=C(Nc2ccccc2)N1CCCC1CCCCC1,24,3,2,2,2
Oc1ccc(C2C[C@H]3CC[C@@H]2C3)cc1O (stereo not given in full),4,10,-2,7,0

# Assay outcomes as filed in PubChem.
